Giardia kill: Giardia lamblia killing; AID 540267; activity change, % at 7.66 µM, hits read low; Giardia lamblia trophozoite viability; hit rate 0.15% among 340,000; in the data active means activity change below about -80%; inconclusive means between about -30% and that limit;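 further: parasites exposed to compound for two days anaerobically before the ATP read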
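Viability, read as ATP luminescence: trophozoites at 100 cells/well, compound added, 48 hrs anaerobic at 37 deg C, then 15-30 min room-temperature development before reading.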
PI4K2A inh: inhibitors of human PI4K2A; AID 1346378; hit rate 0.13% among 420,000; activity change, negative = inhibition, % at 76.9 µM; purified PI4K2A, ADP-Glo luminescence, 1 h; stronger effect = lower value; in the data active means activity change below about -50%; inconclusive means mostly about -30% to -49%
Target sequence (Q9BTU6 whole entry, looked up): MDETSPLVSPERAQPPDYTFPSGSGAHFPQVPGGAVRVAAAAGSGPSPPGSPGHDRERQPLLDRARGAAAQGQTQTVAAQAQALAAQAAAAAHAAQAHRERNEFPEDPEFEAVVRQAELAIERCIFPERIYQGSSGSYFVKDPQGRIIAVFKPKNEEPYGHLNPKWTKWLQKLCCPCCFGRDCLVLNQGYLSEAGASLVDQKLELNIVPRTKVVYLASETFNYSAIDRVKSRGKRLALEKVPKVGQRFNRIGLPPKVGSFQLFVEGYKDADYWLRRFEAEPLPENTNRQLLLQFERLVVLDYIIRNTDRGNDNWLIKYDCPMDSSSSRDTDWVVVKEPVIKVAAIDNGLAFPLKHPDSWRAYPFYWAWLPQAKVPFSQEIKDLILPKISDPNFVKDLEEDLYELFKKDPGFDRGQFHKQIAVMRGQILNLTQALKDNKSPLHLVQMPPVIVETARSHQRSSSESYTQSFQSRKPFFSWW
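ADP-Glo luminescence measured ADP generated by PI4K2A enzyme (4 ug/mL before mixing) with 1.2 mM PI substrate (pre-mix) and 300 microM ATP (pre-mix). Tris pH7.5 buffer with MgCl2, Triton X-100; 1 h reaction at ambient temperature.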
Nrf2 block: blocks Nrf2 signaling; A549 ARE-Fluc reporter, luciferase luminescence, 18-24 h; Potency, µM (doses to about 46 µM), usual class: inhibitors; hit rate 2.1% among 360,000; AID 504444; further: nearly all actives have a fitted effect of over 60% in size
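Nrf2 activity is the BugLite luminescence, read 15 min after reagent at room temperature, following CellTiter-Fluor cytotoxicity readout (30 min, 37C). Compound titrations were applied for 18-24 h to 5000 A549 ARE_Fluc cells/well in 5% FBS OPTI-MEM.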
A549 tox: kills or reduces viability of A549 cells in Nrf2 counter-screen | A549 ARE-Fluc cells, CellTiter-Fluor viability, 18-24 h | Potency, µM (doses to about 46 µM), usual class: inhibitors | hit rate 0.16% among 390,000 | AID 504648
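Cytotoxicity counterscreen: CellTiter-Fluor fluorescence was measured in A549 ARE_Fluc cells after 18-24 h of compound exposure in a concentration series. The subsequent BugLite luminescent read reports ARE-luciferase activity.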
KB-V1 cytotox: kills drug-selected multidrug resistant KB-V1 cells | Potency, µM (titrated, usually from 46.1 µM), hits mostly cytotoxic | hit rate 3.4% among 400,000 | AID 1347076 | KB-V1 MDR cells viability, CellTiter-Glo, 72 h; further: nearly all actives have a fitted effect of over 60% in size
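qHTS viability screen in drug-selected KB-V1 MDR cells: 72 h compound treatment at 37 degrees C, ATP luminescence end point.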
KB-3-1 tox: kills parental KB-3-1 adenocarcinoma cells | KB-3-1 viability, CellTiter-Glo ATP luminescence, 72 h | hit rate 1.4% among 400,000 | Potency, µM (series often up to 46.1 µM), most hits filed as cytotoxic; further: nearly all actives have a fitted effect of over 60% in size
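Luminescent ATP read-out (CellTiter-Glo) measures survival of drug-naive KB-3-1 cells after 72 h compound exposure at 37 °C. Titration series was screened from lowest to highest concentration, with DMSO vehicle plates as background controls.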
A number is an active result; i = inactive; ? = inconclusive; nt = no result given. A selection: hits, their analogues and other compounds. The true share with any hit is near 5.7%. Unless noted, the call rests on the fitted dose curve; in most records, active means well fitted curve in the direction sought with a large enough effect; inconclusive means small, poorly fitted or top-dose-only effect, or another doubt; inactive means no such curve, though single readings can be large; an effect the other way counts as inactive or inconclusive.

SMILES	Giardia kill	PI4K2A inh	Nrf2 block	A549 tox	KB-V1 cytotox	KB-3-1 tox
Cc1cc(NC(=O)NCc2ccc3c(c2)CCN3C(=O)c2ccccc2)ccc1Br	nt	i	nt	i	nt	nt
COC(=O)C1=CN(c2ccc3c(c2)OCO3)C(N)=C(C#N)C1c1ccc(-c2ccccc2)cc1 (centres undefined)	nt	i	nt	nt	3.7µM	4.6µM
CN(CCOC(=O)c1cccs1)C1CN(Cc2cn(Cc3ccccc3Cl)nn2)S(=O)(=O)C1 (centres undefined)	nt	i	nt	nt	nt	nt
CCc1ccc(-c2nc(CN3CCC(C(=O)NCc4ccco4)CC3)c(C)o2)cc1	i	i	i	?	9.2µM	?
CCCCNC(=O)c1ccc2c(c1)N=C(CC)c1ccccc1S2	nt	i	i	i	18µM	?
O=C(NCc1ccc2c(c1)OCO2)c1ccc(CSCc2ccc(Cl)cc2)o1	i	i	i	i	20.6µM	i
Nc1ncccc1OCc1cccc(C(F)(F)F)c1	i	i	16µM	?	?	?
CN(C)c1ccc(/C=C/c2nc3ccccc3s2)cc1Cl	nt	nt	nt	nt	i	i
CCN1CCN(c2ncc3c(n2)CC(c2ccc(OC)c(OC)c2)CC3=O)CC1 (centres undefined)	i	i	i	i	21µM	16µM
Cc1ccc2cc(-c3noc(C(C)(C)C)n3)c(=O)[nH]c2c1	i	i	i	i	18µM	i
O=C(OC12CCCN(C1)/C(=C/c1ccc(Cl)cc1)C2)c1ccc(F)cc1 (centres undefined)	nt	i	nt	nt	nt	nt
CCCOc1ncnc2c1[nH]c1ccccc12	i	i	?	i	?	?
O=C(CSc1oc(-c2cccs2)nc1S(=O)(=O)c1ccccc1)NC1CCCCC1	i	i	?	i	3.7µM	i
CC(=O)N1CCc2c(sc3c2c(=O)n(Cc2ccccc2)c(=O)n3Cc2ccccc2F)C1	nt	i	16µM	i	i	i
COc1ccc2ccccc2c1C=NNC(=O)c1cc(-c2ccc(C)c(C)c2)n[nH]1	nt	i	nt	nt	nt	nt
Cn1c(/C=C/c2ccc([N+](=O)[O-])o2)nc2ccccc2c1=O	?	i	21µM	?	?	1.8µM
C=CCN(C)CC#Cc1ccccc1C	nt	i	nt	nt	nt	nt
O=C(Nc1cccc(Cl)c1)Nc1nccs1	i	i	?	i	i	i
O=C(Nc1ccc2c(c1)OCO2)c1cnn2c(C(F)(F)F)cc(-c3ccco3)nc12	i	i	nt	i	i	i
Cc1ccc(NC(=O)CN(C)S(=O)(=O)c2cccs2)cc1C	i	i	i	i	?	?
O=[N+]([O-])c1cccc(/C=C/c2ccccc2)c1	nt	nt	nt	nt	i	i
O=C(Nc1ccccc1Br)C1CC(=O)N(c2ccc3c4c(cccc24)CC3)C1 (centres undefined)	i	i	i	i	?	4.6µM
O=C(c1ccncc1)c1ccc(N2CCN(C3CC(=O)N(Cc4ccccc4)C3=O)CC2)cc1 (centres undefined)	i	i	?	i	16µM	?
CC1(C)Cc2c(sc3ncnc(NNC(=S)NCc4ccccc4)c23)CO1	i	i	?	?	?	5.17µM
COc1cccc(CC(=O)O[C@@H]2CCC[C@@]3(C(=O)N(Cc4ccccc4)c4ccccc43)[C@H]2NC(=O)CCc2ccccc2)c1	nt	i	nt	nt	nt	nt
SMILES	Giardia kill	PI4K2A inh	Nrf2 block	A549 tox	KB-V1 cytotox	KB-3-1 tox
O=C(C[C@H]1C[C@H](C(=O)N2CCCCC2)[C@@]2(CCc3ccccc3)c3[nH]c4cc(-c5ccco5)ccc4c3CCN2C1=O)NCCN1CCOCC1	i	i	i	i	?	18.4µM
O=C(Nc1cc(C(F)(F)F)ccc1-n1cncn1)c1ccc([N+](=O)[O-])o1	?	i	i	i	?	21µM
CC(=O)OCCCN1CCC2(CCCCC2)C1=O	nt	i	nt	nt	nt	nt
Cc1c(P(=S)(c2ccccc2)c2ccccc2)c2ccccc2n1CCc1ccccc1	nt	nt	i	i	nt	nt
COc1ccccc1OCCSc1nc2ccccc2n1CCC(=O)O	i	i	i	i	i	i
O=C(c1ccccc1)C1CN(c2ccccc2)CC1c1ccc(Cl)cc1 (centres undefined)	i	i	i	i	i	i
O=C(NC1CCCCC1)C(C1CC1)n1c(=O)c(-c2cc3ccccc3[nH]2)nc2ccccc21 (centres undefined)	nt	i	nt	nt	23.1µM	?
Clc1ccccc1Cn1ccc2ccc(-c3ccc4ccn(Cc5ccccc5Cl)c4c3)cc21	nt	i	nt	nt	nt	nt
Cn1c(=O)oc2cc(S(=O)(=O)N3CCCC(C(=O)NC4CCCc5ccccc54)C3)ccc21 (centres undefined)	i	i	i	i	?	5.8µM
Cc1ccc(-n2ncc3c(SCc4ccccn4)ncnc32)c(C)c1	i	i	?	i	8.2µM	?
CC(=O)c1ccc(NC(=O)c2ccc(-c3nc(CSc4ccccc4)c(C)o3)cc2)cc1	nt	i	10µM	i	nt	nt
CCCCNC(=O)C[C@H]1C[C@@]2(C(=O)OC)C(=C[C@H](C3CCCC3)O[C@@H]2C)N(Cc2cccc3ccccc23)C1=O	nt	i	nt	nt	nt	nt
Cc1cc(NC(=O)Nc2cccc([N+](=O)[O-])c2)no1	i	i	i	i	i	i
COCC(=O)N[C@@H]1C[C@@H]2O[C@H](CO)CC[C@@H]2O[C@@H]1CCc1ccc(-c2ccccc2)cc1	nt	i	nt	nt	nt	nt
CN(C)c1ccc(NC(=O)CSc2nnc(-c3cccs3)n2Cc2ccco2)cc1	i	i	nt	i	7.3µM	?
